Assay [1] deals with Vero E6 infected with SARS-CoV-2. The assay can be described thus: morphology score (similarity to uninfected cells); higher = more like uninfected cells. As to conditions: 24 h.
The test system is the same in assay [2]. The assay can be described thus: SARS-CoV-2 infection rate relative to infected DMSO; higher = more infection, active = 60 or less. To be noted: 24 h.

Structures are written as SMILES.

`CCCNC(C)C(=O)Nc1ccccc1C` (stereo not drawn) [prilocaine] (10 µM): the morphology score in assay [1] is -0.208. Also, the SARS-CoV-2 infection rate in assay [2] is 112% (inactive).
The corresponding values for `Cc1ccc(NC(=O)c2cccc(C(C)(C)C#N)c2)cc1Nc1ccc2ncn(C)c(=O)c2c1` (0.833333 µM) are -0.0585 and 93.5% (inactive).
The corresponding values for `COc1cc(-n2cnc3cc(-c4ccc(Cl)cc4)sc3c2=O)ccc1OCCN1CCCC1` (10 µM) are 0.52 and 53% (active).
The matching figures for `c1ccc2c(c1)CCCc1cc(NCCN3CCOCC3)nnc1-2` (10 µM): -0.11 and 116% (inactive).
As to `O=C(/C=C/c1cccnc1)NCCCCC1CCN(C(=O)c2ccccc2)CC1` (0.833333 µM), the morphology score in assay [1] is -0.0966. Besides, the SARS-CoV-2 infection rate in assay [2] was 94% (inactive).
The corresponding values for `CC(C)C[C@H](NC(=O)CNC(=O)[C@H](Cc1ccc(O)cc1)NC(=O)[C@H](CO)NC(=O)[C@H](Cc1c[nH]c2ccccc12)NC(=O)[C@H](Cc1cnc[nH]1)NC(=O)[C@@H]1CCC(=O)N1)C(=O)N[C@@H](CCCNC(=N)N)C(=O)N1CCC[C@H]1C(=O)NCC(N)=O` [gonadorelin] (10 µM) are -0.182 and 104% (inactive).
The corresponding values for `CC(C)NCC(O)COc1cccc2[nH]c3ccccc3c12` (stereo not drawn) [carazolol] (10 µM) are -0.011 and 91.5% (inactive).
The matching figures for `Cc1cc(/C=C/c2ccc3cc(N(C)C)ccc3[n+]2C)c(C)n1-c1ccccc1` [pyrvinium-pamoate] (10 µM): -0.0751 and 113% (inactive).
In the case of `CC12CCC(C(Br)C1=O)C2(C)C` (stereo not drawn) [3-bromocamphor] (10 µM), in assay [1], the morphology score was -0.0927. Further, the SARS-CoV-2 infection rate in assay [2] was 106% (inactive).
The matching figures for `C[C@@H](Oc1ccc2[nH]nc(/C=C/c3cnn(CCO)c3)c2c1)c1c(Cl)cncc1Cl` (10 µM): -0.00865 and 120% (inactive).
The matching figures for `COc1cc(N2CCC(N3CCN(C)CC3)CC2)ccc1Nc1ncc(Cl)c(Nc2ccccc2P(C)(C)=O)n1` [brigatinib] (0.833333 µM): -0.178 and 105% (inactive).
The corresponding values for `O=[N+]([O-])c1cn2c(n1)OC[C@@H](OCc1ccc(OC(F)(F)F)cc1)C2` [pretomanid] (10 µM) are 0.0902 and 112% (inactive).
With `O=C(O)COc1ccc(OCCNC[C@H](O)COc2ccccc2)cc1` (10 µM), in assay [1], the morphology score was -0.002. Moreover, the SARS-CoV-2 infection rate in assay [2] is 104% (inactive).
The corresponding values for `N#Cc1c[nH]c2c(C(=O)N3CCN(CCc4ccc(F)cc4)CC3)cccc12` [pruvanserin] (10 µM) are 0.117 and 98.5% (inactive).
The corresponding values for `Clc1cccc(Cl)c1NC1=NCCN1` [clonidine] (10 µM) are 0.0616 and 100% (inactive).
Consider `CCN(CC)CCCCNc1ncc2cc(-c3c(Cl)cccc3Cl)c(NC(=O)NC(C)(C)C)nc2n1` (0.833333 µM), for which the morphology score in assay [1] amounted to 0.085. Also, the SARS-CoV-2 infection rate in assay [2] is 117% (inactive).
The matching figures for `Cc1nc2ccc(Oc3ccc(F)cc3)cc2c(=O)n1C[C@H]1CCCN(C(C)C)C1` (10 µM): 0.295 and 76% (inactive).
With `Cc1cc(C)c(S(=O)(=O)Nc2ccccc2C(F)(F)F)c(C)c1` (10 µM), the morphology score in assay [1] was -0.0872. Besides, the SARS-CoV-2 infection rate in assay [2] is 113% (inactive).
The matching figures for `c1ccc(CN(CC2=NCCN2)c2ccccc2)cc1` [antazoline] (10 µM): -0.22 and 112% (inactive).
The corresponding values for `O=C(Nc1ccccc1)N1CCN(c2nc(-c3ccccc3)ns2)CC1` (10 µM) are -0.272 and 112% (inactive).
The corresponding values for `NC1(Cc2ccc(Cl)cc2)CCN(c2ncnc3[nH]ccc23)CC1` (0.833333 µM) are 0.535 and 99.5% (inactive).
With `Oc1ccc(OC2CCCCO2)cc1` (stereo not drawn) [deoxyarbutin] (10 µM), the morphology score in assay [1] came to 0.198. Further, the SARS-CoV-2 infection rate in assay [2] is 97% (inactive).
In assay [1], `COc1cc(SC)ccc1C(=O)N1CCC(Cc2ccccc2)CC1` (10 µM) displayed a morphology score of 0.0267. The SARS-CoV-2 infection rate in assay [2] was 104% (inactive).
The corresponding values for `O=C(O[C@H]1C[N+]2(CCCOc3ccccc3)CCC1CC2)C(O)(c1cccs1)c1cccs1` [aclidinium] (10 µM) are 0.136 and 100% (inactive).
In assay [1], `CCCC[C@H](NC(=O)[C@@H]1[C@@H]2[C@H](CN1C(=O)[C@@H](NC(=O)NC1(CS(=O)(=O)C(C)(C)C)CCCCC1)C(C)(C)C)C2(C)C)C(=O)C(=O)NC1CC1` [narlaprevir] (10 µM) showed a morphology score of 0.157. Moreover, the SARS-CoV-2 infection rate in assay [2] is 111% (inactive).
On to `CC1CNc2c(cccc2S(=O)(=O)N[C@@H](CCCNC(=N)N)C(=O)N2CC[C@@H](C)C[C@@H]2C(=O)O)C1` (mixture of isomers) [argatroban] (10 µM), for which the morphology score in assay [1] is -0.0153. Moreover, the SARS-CoV-2 infection rate in assay [2] was 115% (inactive).
`N=C(N)NC(=N)Nc1cccc(Cl)c1` [m-chlorophenylbiguanide] (10 µM): the morphology score in assay [1] was -0.0474. Also, the SARS-CoV-2 infection rate in assay [2] was 108% (inactive).
The matching figures for `COc1c2occc2c(OC)c2c(=O)cc(C)oc12` [khellin] (10 µM): -0.102 and 109% (inactive).
The matching figures for `CCc1ccc(/C=C/C(=O)Nc2ccc(C(C)=O)cc2)o1` [heclin] (10 µM): 0.263 and 77% (inactive).

Source of the values: the supplement of paper PMC13380429.
